Reference: PubChem BioAssay
The source made the active and inactive calls.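 Rule for the calls: active = RAM network inhibition above 8.4% in each of two replicates, 3 SD over the compound average; inconclusive = above 8.4% inhibition in only one replicate; inactive = 8.4% inhibition or less in each replicate.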

Test: RAM signaling pathway blockade in yeast – S. cerevisiae, Pdr1DBD-CYC8 efflux-inhibited sensitized strain, primary screen (AID 1298);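 note: 0% = DMSO untreated cells without growth and 100% = 10 µM 1-NA-PP1 full growth; higher means more yeast growth rescued from 5-FOA killing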
Conditions: S. cerevisiae cbk1-as DSE1-URA3 strain, 5-FOA growth OD615, 2 d; at 50 µM; stronger effect = higher value
With `OC(COc1ccccc1Cl)CN1CCN(CC(O)COc2ccccc2Cl)CC1` (stereo not drawn) the RAM network inhibition was 3.13% (inactive). With `COCCNC(=O)CN1C(=O)CC(C)(C)S(=O)(=O)c2ccccc21` the RAM network inhibition was -0.36% (inactive). In the case of `Cc1ccc(S(=O)(=O)NCC(=O)N2CCC(C)CC2)cc1`, the RAM network inhibition is reported as 4.08% (inactive). For `CCOc1ccc(C2CC(c3cccc(OC)c3)n3nc(N)nc3N2)cc1` (stereo not drawn), the RAM network inhibition was 4.58% (inactive). In the case of `Cc1ccc(C2CC(c3cccc(Br)c3)n3nc(N)nc3N2)cc1` (stereo not drawn), the RAM network inhibition is reported as 5.91% (inactive). With `Cc1cc(Nc2cccc(F)c2)n2nc(C)nc2n1` the RAM network inhibition was 5.28% (inactive). With `CCSc1nnc(NC(=O)CSc2nc3c(c(=O)n2-c2ccccc2)SCC3)s1` the RAM network inhibition was 4.35% (inactive). In the case of `O=c1oc2ccccc2n1Cc1ccccc1Cl`, the RAM network inhibition is reported as 0.31% (inactive). For `Cc1ccc(-c2nc(NC(=O)CSc3nnc(C)s3)ns2)cc1`, the RAM network inhibition was 2.66% (inactive). In the case of `CC1(C)CC2CC(C)(CN2C(=O)c2cc(-c3ccccc3O)on2)C1` (stereo not drawn), the RAM network inhibition is reported as 6.15% (inactive). In the case of `CC1CC(C)CN(S(=O)(=O)c2ccc(NC(=O)C3COc4ccccc4O3)cc2)C1` (stereo not drawn), the RAM network inhibition is reported as 2.76% (inactive). In the case of `O=C(Nc1scc(-c2cccs2)c1C(=O)O)c1cccs1`, the RAM network inhibition is reported as 0.42% (inactive). In the case of `Cc1nc2ccccn2c1C(=O)NC1CCCCC1`, the RAM network inhibition is reported as -0.77% (inactive). In the case of `O=c1[nH]c2ccc(Cl)cc2c(-c2ccccc2)c1N1CCOCC1`, the RAM network inhibition is reported as 1.15% (inactive). For `CCOC(=O)CN1c2ccccc2NC(=O)CC1C` (stereo not drawn), the RAM network inhibition was -0.43% (inactive). For `CCCCCn1c(=N)n(CC(O)COc2ccccc2OC)c2ccccc21` (stereo not drawn), the RAM network inhibition was 0.4% (inactive). For `COc1ccc(N2C(=O)c3ccccc3NC23CCCCC3)cc1`, the RAM network inhibition was 1.91% (inactive). With `Cc1cccc(N2CCN(C(=O)C3CCN(S(=O)(=O)c4cccc5cccnc45)CC3)CC2C)c1` (stereo not drawn) the RAM network inhibition was 1.04% (inactive). For `CC(=O)Nn1cc2c(=O)n(C)c(=O)n(C)c2c1`, the RAM network inhibition was 1.13% (inactive). For `CC1=C(C(=O)OCCOc2ccccc2)C(c2ccc(C)o2)C2=C(CC(C)(C)CC2=O)N1` (stereo not drawn), the RAM network inhibition was 7.5% (inactive). For `N/C(CC(=O)Nc1cccc(C(F)(F)F)c1)=N/O`, the RAM network inhibition was 4.4% (inactive). For `COc1ccccc1CNC(=O)CCn1c(=O)oc2ccccc21`, the RAM network inhibition was 5.75% (inactive). In the case of `Cc1ccc(C(=O)N(Cc2nc(-c3ccc(C)cc3)no2)C(C)C)cc1`, the RAM network inhibition is reported as 5.26% (inactive).
